Assay results from PubChem BioAssay (EPA / NIEHS).
Where “and” joins values, the source holds several entries; their conditions need not be identical. Equal entries are not always repeated. Results filed as inconclusive are left out. Some structures have more than one record in an assay (separate samples or runs), and their calls can disagree. Calls of active or inactive are those of the source. The calls were made as follows: active = hit-call score of the fitted dose curve at least 0.9, where 1 is the maximum; inconclusive = response in the unintended direction; inactive = score below 0.9.

What follows are compounds tested against mouse Peroxisome Proliferator-activated Receptor gamma (PPARg), Pparg (gene 19016) (UniProt P37238) (assay: ATG_mPPARg_XSP2: Attagene TRANS-FACTORIAL Multi-Species (XSP2) HepG2 Assay for mouse Peroxisome Proliferator-activated Receptor gamma (PPARg) (AID 2283830);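 also: hits are gains in reporter mRNA above DMSO so AC50 marks activation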).
Chain of mouse Peroxisome Proliferator-activated Receptor gamma (PPARg), Pparg (gene 19016) (P37238 whole entry, looked up): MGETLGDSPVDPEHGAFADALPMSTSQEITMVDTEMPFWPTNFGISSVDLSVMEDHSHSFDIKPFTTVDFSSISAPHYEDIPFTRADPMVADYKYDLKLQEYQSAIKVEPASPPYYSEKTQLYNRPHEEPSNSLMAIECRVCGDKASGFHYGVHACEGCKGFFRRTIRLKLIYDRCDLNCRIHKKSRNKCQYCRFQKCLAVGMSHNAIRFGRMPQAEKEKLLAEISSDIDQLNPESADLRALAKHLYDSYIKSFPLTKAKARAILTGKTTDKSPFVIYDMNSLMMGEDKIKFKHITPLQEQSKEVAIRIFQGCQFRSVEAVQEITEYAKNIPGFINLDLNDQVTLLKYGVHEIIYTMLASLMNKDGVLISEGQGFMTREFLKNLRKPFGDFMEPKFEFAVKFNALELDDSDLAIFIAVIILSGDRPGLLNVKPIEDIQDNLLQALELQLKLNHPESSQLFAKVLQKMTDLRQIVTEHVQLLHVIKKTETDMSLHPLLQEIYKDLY
Procedure: ATG_XSP2_multi-species_TRANS is a cell-based, multiplexed assay created by modifying the existing Attagene TRANS-FACTORIAL system to include a panel of nuclear receptors from some or all the following species: human (Homo sapiens), mouse (Mus musculus), frog (Xenopus laevis), zebrafish (Danio rerio), chicken (Gallus gallus), and turtle (Chrysemys picta). The […] format uses HepG2, a human liver cell line, with measurements taken at 24 hours after chemical dosing in a 24-well plate. Xsp2 included 3 nM 6-alpha-fluorotestosterone and 1.5 nM norgestrel to stimulate the androgen receptor.ATG_mPPARg_XSP2 is one of 29 assay components measured or calculated from the ATG_XSP2_multi-species_TRANS assay. It is designed to make measurements of mRNA induction, a form of inducible reporter, as detected with fluorescence intensity signals by Reverse transcription polymerase chain reaction (RT-PCR) and Capillary electrophoresis technology.The assay endpoint ATG_mPPARg_XSP2 was analyzed in the positive analysis fitting direction relative to DMSO as the negative control and baseline of activity. Using a type of inducible reporter, measures of mRNA for gain-of-signal activity can be used to understand the reporter gene at the transcription factor-level as they relate to the gene PPARg. Furthermore, this assay endpoint can be referred to as a primary readout, because this assay has produced multiple assay endpoints where this one serves a reporter gene function. To generalize the intended target to other relatable targets, this assay endpoint is annotated to the nuclear receptor intended target family, where the subfamily is non-steroidal.
Human liver HepG2 cells are transiently transfected with multiple reporter transcription units (MRTUs) in 6-well plates using FuGene 6 reagent (Roche; 3 ml FuGene/1 mg DNA). The MRTU constructs are regulated by a cis-regulating element (promoter). […] A major difference between the CIS and TRANS system is that in CIS activities of endogenous TFs are measured, whereas the TRANS assay evaluates changes in activities of exogenous, chimeric NR-Gal4 proteins. […] At the end of 24 hour incubation, total RNA was isolated using TriZol reagent (Invitrogen). The isolated RNA is then reverse-transcribed using oligo(dT) primer and Mo-MLV reverse transcriptase (Invitrogen) with DNAse I (Ambion) treatment for 30 min. The one-tenth of the produced cDNA was amplified by PCR using Taq DNA polymerase (Invitrogen) and two reporter sequence-specific primers. The PCR products were fluorescently labeled by primer extension with 6-arboxyfluorescein (6-FAM) 5'-labeled reporter sequence-specific primer (2 min at 95 C, 20 s at 68 C and 10 min at 72 C) and these products were digested with 5U of HpaI (New England Biolabs) for 2h at 37 C. The fragments were purified using Qiaquick PCR columns (Qiagen), analyzed on an ABI 3130xL genetic analyzer (Applied Biosystems) with peak positions identified by using a set of X-rhodamine (ROX)-labeled MapMarker1000 molecular weight standards (BioVentures). The raw capillary electrophoresis data was processed using Attagraph software (Attagene).
`C#CCC1=C(C)C(OC(=O)C2C(C=C(C)C)C2(C)C)CC1=O` (stereo unspecified) was tested, and the AC50 was 30.2 µM (active).
In the case of `CCC(=O)Nc1ccc(Cl)c(Cl)c1`, the AC50 is reported as 39.7 µM (active) and the outcome is reported as “inactive”.
With `CCc1cccc(C)c1N(C(=O)CCl)C(C)COC` (stereo unspecified) the AC50 was 27.3 µM (active).
`CCOP(=S)(OCC)Oc1ccc2c(C)c(Cl)c(=O)oc2c1` was tested, and the AC50 was 5.43 µM (active).
For `COc1ccc(C(=CC(=O)N2CCOCC2)c2ccc(Cl)cc2)cc1OC`, the outcome was “inactive” and the AC50 was 29.3 µM (active).
`CCCOCC(=Nc1ccc(Cl)cc1C(F)(F)F)n1ccnc1` was tested, and the AC50 was 1.28 µM (active).
For `CCOP(=O)(NC(C)C)Oc1ccc(SC)c(C)c1` (stereo unspecified), the AC50 was 31.6 µM (active) and 38.4 µM (active).
In the case of `Nc1c(Cl)cc([N+](=O)[O-])cc1Cl`, the AC50 is reported as 11.9 µM (active) and 41.8 µM (active).
With `CCC(CC)Nc1c([N+](=O)[O-])cc(C)c(C)c1[N+](=O)[O-]` the outcome was “inactive”.
